Data published in the supplement of paper PMC8728848.
The sample as a whole holds a higher share of the strongest signals than the screen did.

Columns and labels:
Assay in all cases: glycan array binding signal (z-score within array); higher = stronger binding
Details in all cases: glycan notation: IUPAC condensed, linker removed
[1] = biological target: Fuc(a1-2)Gal(b1-4)GlcNAc(b1-3)Gal(b1-4)GlcNAc
Outline: (§1)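 Glycan array data were curated from 3228 arrays in the Consortium for Functional Glycomics database and kept only where the protein sequence was available. Glycan names were converted to IUPAC-condensed notation, and columns mapping to the same glycan were averaged. The binding signal is a within-array Z-score, averaged across arrays of the same protein sequence at different concentrations or buffers and across linkers. Negative Z-scores can be read as non-binding.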

[2] = biological target: Fuc(a1-2)Gal(b1-4)GlcNAc(b1-3)Gal(b1-4)GlcNAc(b1-2)Man(a1-3)[Fuc(a1-2)Gal(b1-4)GlcNAc(b1-3)Gal(b1-4)GlcNAc(b1-2)Man(a1-6)]Man(b1-4)GlcNAc(b1-4)GlcNAc
Outline: as §1

[3] = biological target: Fuc(a1-2)[Gal(a1-3)]Gal(b1-3)GlcNAc
Outline: as §1

[4] = biological target: Fuc(a1-3)[Gal3S(b1-4)]Glc
Outline: as §1

Gal(a1-3)Gal(b1-3)GlcNAc = biological target: Gal(a1-3)Gal(b1-3)GlcNAc
Outline: as §1

Gal(a1-3)Gal(b1-4)Glc = biological target: Gal(a1-3)Gal(b1-4)Glc
Outline: as §1

[5] = biological target: Gal(a1-3)Gal(b1-4)GlcNAc(b1-6)GalNAc
Outline: as §1

[6] = biological target: Gal(b1-3)GlcNAc(a1-3)Gal(b1-4)GlcNAc
Outline: as §1

[7] = biological target: Gal(b1-3)GlcNAc(b1-3)Gal(b1-4)GlcNAc(b1-3)Gal(b1-4)GlcNAc(b1-2)[Gal(b1-3)GlcNAc(b1-3)Gal(b1-4)GlcNAc(b1-3)Gal(b1-4)GlcNAc(b1-6)]Man(a1-6)[Gal(b1-3)GlcNAc(b1-3)Gal(b1-4)GlcNAc(b1-3)Gal(b1-4)GlcNAc(b1-2)Man(a1-3)]Man(b1-4)GlcNAc(b1-4)[Fuc(a1-6)]GlcNAc
Outline: as §1

[8] = biological target: Gal(b1-3)[Fuc(a1-4)]GlcNAc(b1-2)Man
Outline: as §1

[9] = biological target: Gal(b1-3)[Fuc(a1-4)]GlcNAc(b1-3)Gal(b1-3)[Fuc(a1-4)]GlcNAc
Outline: as §1

[10] = biological target: Gal(b1-4)GalNAc(a1-3)[Fuc(a1-2)]Gal(b1-4)GlcNAc
Outline: as §1

[11] = biological target: Gal(b1-4)GalNAc(b1-3)[Fuc(a1-2)]Gal(b1-4)GlcNAc
Outline: as §1

[12] = biological target: Gal(b1-4)GlcNAc(b1-3)Gal(b1-4)GlcNAc(b1-3)Gal(b1-4)GlcNAc(b1-3)Gal(b1-4)GlcNAc(b1-2)[Gal(b1-4)GlcNAc(b1-3)Gal(b1-4)GlcNAc(b1-3)Gal(b1-4)GlcNAc(b1-3)Gal(b1-4)GlcNAc(b1-6)]Man(a1-6)[Gal(b1-4)GlcNAc(b1-3)Gal(b1-4)GlcNAc(b1-3)Gal(b1-4)GlcNAc(b1-3)Gal(b1-4)GlcNAc(b1-2)Man(a1-3)]Man(b1-4)GlcNAc(b1-4)[Fuc(a1-6)]GlcNAc
Outline: as §1

[13] = biological target: Gal(b1-4)GlcNAc(b1-3)Gal(b1-4)GlcNAc(b1-3)[Gal(b1-4)GlcNAc(b1-3)Gal(b1-4)GlcNAc(b1-6)]GalNAc
Outline: as §1

[14] = biological target: Gal3S(b1-4)[Fuc(a1-3)]GlcNAc6S
Outline: as §1

GalNAc(b1-3)Gal = biological target: GalNAc(b1-3)Gal
Outline: as §1

GalNAc(b1-4)Gal(b1-4)Glc = biological target: GalNAc(b1-4)Gal(b1-4)Glc
Outline: as §1

[15] = biological target: GalNAc3S(b1-4)[Fuc(a1-3)]GlcNAc
Outline: as §1

GalNAc4S6S(b1-4)GlcNAc = biological target: GalNAc4S6S(b1-4)GlcNAc
Outline: as §1

Glc(a1-4)Glc = biological target: Glc(a1-4)Glc
Outline: as §1

[16] = biological target: Glc(a1-6)Glc(a1-6)Glc(a1-6)Glc
Outline: as §1

[17] = biological target: GlcNAc(a1-3)Gal(b1-4)GlcNAc
Outline: as §1

[18] = biological target: GlcNAc(a1-4)Gal(b1-4)GlcNAc(b1-3)Gal(b1-4)GlcNAc(b1-3)Gal(b1-4)GlcNAc
Outline: as §1

[19] = biological target: GlcNAc(b1-3)Gal(b1-4)GlcNAc(b1-2)Man(a1-3)[GlcNAc(b1-3)Gal(b1-4)GlcNAc(b1-2)Man(a1-6)]Man(b1-4)GlcNAc(b1-4)GlcNAc
Outline: as §1

[20] = biological target: GlcNAc(b1-3)Gal(b1-4)GlcNAc(b1-2)[GlcNAc(b1-3)Gal(b1-4)GlcNAc(b1-6)]Man(a1-6)[GlcNAc(b1-3)Gal(b1-4)GlcNAc(b1-2)Man(a1-3)]Man(b1-4)GlcNAc(b1-4)GlcNAc
Outline: as §1

[21] = biological target: GlcNAc(b1-3)Gal(b1-4)GlcNAc(b1-3)Gal(b1-4)GlcNAc(b1-3)Gal(b1-4)GlcNAc(b1-2)[GlcNAc(b1-3)Gal(b1-4)GlcNAc(b1-3)Gal(b1-4)GlcNAc(b1-3)Gal(b1-4)GlcNAc(b1-6)]Man(a1-6)[GlcNAc(b1-3)Gal(b1-4)GlcNAc(b1-3)Gal(b1-4)GlcNAc(b1-3)Gal(b1-4)GlcNAc(b1-2)Man(a1-3)]Man(b1-4)GlcNAc(b1-4)[Fuc(a1-6)]GlcNAc
Outline: as §1

[22] = biological target: GlcNAc(b1-4)GlcNAc(b1-4)GlcNAc
Outline: as §1

[23] = biological target: GlcNAc(b1-4)GlcNAc(b1-4)GlcNAc(b1-4)GlcNAc(b1-4)GlcNAc(b1-4)GlcNAc
Outline: as §1

[24] = biological target: GlcNAc(b1-6)Gal(b1-4)GlcNAc
Outline: as §1

[25] = biological target: Kdn(a2-3)Gal(b1-4)[Fuc(a1-3)]GlcNAc
Outline: as §1

Kdn(a2-6)Gal(b1-4)GlcNAc = biological target: Kdn(a2-6)Gal(b1-4)GlcNAc
Outline: as §1

Man(b1-4)GlcNAc = biological target: Man(b1-4)GlcNAc
Outline: as §1

Neu5Ac(a2-3)Gal = biological target: Neu5Ac(a2-3)Gal
Outline: as §1

[26] = biological target: Neu5Ac(a2-3)Gal(b1-4)GlcNAc(b1-2)Man(a1-3)[GlcNAc(b1-4)][Neu5Ac(a2-3)Gal(b1-4)GlcNAc(b1-2)Man(a1-6)]Man(b1-4)GlcNAc(b1-4)GlcNAc
Outline: as §1

[27] = biological target: Neu5Ac(a2-3)Gal(b1-4)GlcNAc(b1-3)Gal(b1-4)GlcNAc(b1-6)[Gal(b1-3)]GalNAc
Outline: as §1

[28] = biological target: Neu5Ac(a2-3)Gal(b1-4)GlcNAc(b1-3)GalNAc
Outline: as §1

[29] = biological target: Neu5Ac(a2-3)Gal(b1-4)[Fuc(a1-3)]GlcNAc(b1-3)Gal
Outline: as §1

Neu5Ac(a2-3)GalNAc = biological target: Neu5Ac(a2-3)GalNAc
Outline: as §1

[30] = biological target: Neu5Ac(a2-6)Gal(b1-4)GlcNAc(b1-2)Man(a1-3)[Neu5Ac(a2-3)Gal(b1-4)GlcNAc(b1-2)Man(a1-6)]Man(b1-4)GlcNAc(b1-4)GlcNAc
Outline: as §1

Neu5Ac(a2-6)GalNAc = biological target: Neu5Ac(a2-6)GalNAc
Outline: as §1

[31] = biological target: Neu5Ac(a2-8)Neu5Ac(a2-3)Gal(b1-3)GalNAc(b1-4)[Neu5Ac(a2-3)]Gal(b1-4)Glc
Outline: as §1

[32] = biological target: Neu5Ac(a2-8)Neu5Ac(a2-8)Neu5Ac(a2-8)Neu5Ac(a2-3)[GalNAc(b1-4)]Gal(b1-4)Glc
Outline: as §1

[33] = biological target: Neu5Gc(a2-3)Gal(b1-4)GlcNAc
Outline: as §1

B1: EULS2 M3 (Oryza sativa) (protein)
chain: MVYCRANPNYAMTARNGAVVLAPANPKDEYQHWIKDMRWSTSIKDEEGYPAFALVNKATGQAIKHSLGQSHPVRLVPYNPEVMDESVLWTESRDVGNGFRCIRMVNNIYLNFDAFHGDKYHGGVRDGTDIVLWKLCEGDSLRWKIQPYYILEQKLISEEDLNSAVDHHHHHH
Question: How did the “glycan array binding signal (z-score)” value [1] turn out when B1 was run?
Answer: 0.227

Question: And the “glycan array binding signal (z-score)” value [2]?
Answer: 0.177

Question: And the “glycan array binding signal (z-score)” value [3]?
Answer: 1.44

Question: And the “glycan array binding signal (z-score)” value [4]?
Answer: 0.485

Question: What about the “glycan array binding signal (z-score)” value (Gal(a1-3)Gal(b1-3)GlcNAc) of the same binder?
Answer: 8.25

Question: What about the “glycan array binding signal (z-score)” value (Gal(a1-3)Gal(b1-4)Glc) of the same binder?
Answer: 0.227

Question: What about the “glycan array binding signal (z-score)” value [5] of the same binder?
Answer: -0.929

Question: And the “glycan array binding signal (z-score)” value [6]?
Answer: 2.02

Question: And the “glycan array binding signal (z-score)” value [7]?
Answer: 1.66

Question: What about the “glycan array binding signal (z-score)” value [8] of the same binder?
Answer: 1.17

Question: What about the “glycan array binding signal (z-score)” value [9] of the same binder?
Answer: 2.13

Question: And the “glycan array binding signal (z-score)” value [10]?
Answer: -0.34

Question: And the “glycan array binding signal (z-score)” value [11]?
Answer: -0.158

Question: And the “glycan array binding signal (z-score)” value [12]?
Answer: 0.461

Question: And the “glycan array binding signal (z-score)” value [13]?
Answer: 0.234

Question: And the “glycan array binding signal (z-score)” value [14]?
Answer: 2.11

Question: What about the “glycan array binding signal (z-score)” value (GalNAc(b1-3)Gal) of the same binder?
Answer: 2.46

Question: What about the “glycan array binding signal (z-score)” value (GalNAc(b1-4)Gal(b1-4)Glc) of the same binder?
Answer: 0.053

Question: And the “glycan array binding signal (z-score)” value [15]?
Answer: -0.623

Question: And the “glycan array binding signal (z-score)” value (GalNAc4S6S(b1-4)GlcNAc)?
Answer: 0.056

Question: What about the “glycan array binding signal (z-score)” value (Glc(a1-4)Glc) of the same binder?
Answer: 0.668

Question: What about the “glycan array binding signal (z-score)” value [16] of the same binder?
Answer: 1.67

Question: And the “glycan array binding signal (z-score)” value [17]?
Answer: -0.405

Question: And the “glycan array binding signal (z-score)” value [18]?
Answer: -0.139

Question: What about the “glycan array binding signal (z-score)” value [19] of the same binder?
Answer: -0.171

Question: And the “glycan array binding signal (z-score)” value [20]?
Answer: 0.562

Question: What about the “glycan array binding signal (z-score)” value [21] of the same binder?
Answer: 0.306

Question: And the “glycan array binding signal (z-score)” value [22]?
Answer: -0.413

Question: What about the “glycan array binding signal (z-score)” value [23] of the same binder?
Answer: -0.977

Question: And the “glycan array binding signal (z-score)” value [24]?
Answer: 1.64

Question: And the “glycan array binding signal (z-score)” value [25]?
Answer: 0.28

Question: What about the “glycan array binding signal (z-score)” value (Kdn(a2-6)Gal(b1-4)GlcNAc) of the same binder?
Answer: -0.599

Question: And the “glycan array binding signal (z-score)” value (Man(b1-4)GlcNAc)?
Answer: 0.117

Question: What about the “glycan array binding signal (z-score)” value (Neu5Ac(a2-3)Gal) of the same binder?
Answer: -1.29

Question: What about the “glycan array binding signal (z-score)” value [26] of the same binder?
Answer: -0.414

Question: And the “glycan array binding signal (z-score)” value [27]?
Answer: -0.345

Question: And the “glycan array binding signal (z-score)” value [28]?
Answer: -0.286

Question: What about the “glycan array binding signal (z-score)” value [29] of the same binder?
Answer: 0.557

Question: And the “glycan array binding signal (z-score)” value (Neu5Ac(a2-3)GalNAc)?
Answer: -0.085

Question: What about the “glycan array binding signal (z-score)” value [30] of the same binder?
Answer: -0.391

Question: What about the “glycan array binding signal (z-score)” value (Neu5Ac(a2-6)GalNAc) of the same binder?
Answer: -0.8

Question: What about the “glycan array binding signal (z-score)” value [31] of the same binder?
Answer: 1.61

Question: What about the “glycan array binding signal (z-score)” value [32] of the same binder?
Answer: -0.424

Question: And the “glycan array binding signal (z-score)” value [33]?
Answer: 0.145
